High-throughput results: PubChem BioAssay, Broad Institute
Shown are actives, neighbours in structure and some others; about 4% of the full set was active somewhere.
MLL AF4-AF9 inh: inhibitors of AF4 peptide binding to AF9, primary screen, biochemical, AlphaScreen, biotin-AF4 peptide, FLAG-AF9, single point | hit rate 0.47% among 350,000 | inhibition, % at 10 µM;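 active = every replicate reaching a set inhibition limit, whatever the replicate mean, cut at about 25% in these data; inconclusive = mean inhibition reaches that limit but some replicates miss it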;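 note: 0% = plate neutral control median and 100% = total signal loss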
Target sequence (P42568 whole entry, looked up): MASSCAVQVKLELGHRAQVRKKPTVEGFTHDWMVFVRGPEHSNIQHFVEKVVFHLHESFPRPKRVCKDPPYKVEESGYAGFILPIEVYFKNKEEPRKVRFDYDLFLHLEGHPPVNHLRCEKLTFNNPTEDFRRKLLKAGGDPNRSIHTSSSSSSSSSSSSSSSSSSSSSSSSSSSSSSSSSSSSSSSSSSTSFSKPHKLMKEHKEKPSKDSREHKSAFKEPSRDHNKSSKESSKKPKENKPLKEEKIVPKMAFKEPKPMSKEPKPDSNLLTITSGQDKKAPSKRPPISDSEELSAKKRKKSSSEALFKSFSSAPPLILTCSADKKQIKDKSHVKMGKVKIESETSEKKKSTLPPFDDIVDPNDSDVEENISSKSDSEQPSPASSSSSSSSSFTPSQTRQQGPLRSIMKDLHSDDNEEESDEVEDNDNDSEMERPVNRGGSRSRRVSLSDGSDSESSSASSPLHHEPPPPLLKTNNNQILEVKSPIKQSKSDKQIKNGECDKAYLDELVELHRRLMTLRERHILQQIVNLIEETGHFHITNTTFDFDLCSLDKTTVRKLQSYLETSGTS
ERAP1 inh: human ERAP1 aminopeptidase inhibitors, primary screen, biochemical, single point, plate reader. inhibition, % at 10.7 µM. hit rate 0.15% among 340,000. recombinant ERAP1, Leu-AMC fluorescence, 60 min. Endoplasmic reticulum aminopeptidase 1 (Homo sapiens), Q9NZ08;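 active = mean replicate inhibition of at least 30%, or all replicates individually reaching that 30% level; inactive = mean below 30% and not every replicate reaching it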;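 note: 0% = neutral control wells and 100% = L-leucinethiol positive control wells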
FGF22 binding: binders of human FGF22 protein, primary screen, FGF22 synaptogenesis inhibitor project, biophysical, thermal shift, single point; Fibroblast growth factor 22 (Homo sapiens), Q9HCT0; hit rate 1.5% among 340,000; recombinant FGF22 thermal shift, SYPRO orange fluorescence; percent of sucrose octasulfate shift, DMSO zero; activity (Tm shift, normalised), % at 9.99 µM;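 active = mean Tm shift, scaled 0 neutral to 100 positive control, at about 1.3% or above, every replicate too, limit read from the data; inconclusive = no clear call, values can overlap the other calls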
DENV2 CPE: inhibitors of DENV2 cytopathic effect, primary screen, cell-based, plate reader, single concentration. DENV2-infected cells, cytopathic effect rescue. CPE inhibition, % at 9.99 µM. hit rate 1.7% among 350,000. AID 651640, 2012; in the data active = CPE inhibition above about 20%, passing the limit was not always enough; inconclusive = no clear call, values can overlap the other calls; tested in BHK-21 cells;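 note: 0% = median of neutral control wells and 100% = median of positive control wells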
RAD52 inh: RAD52 DNA annealing inhibitors, primary screen, biochemical, FRET, single point, set 2; hit rate 0.46% among 360,000; DNA repair protein RAD52 homolog (Homo sapiens), P43351; AID 651710, 2012; recombinant RAD52 DNA annealing, FRET fluorescence; inhibition, % at 18.7 µM;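 active = every replicate showing at least 50% inhibition; inconclusive = mean inhibition at least 50% but not in every replicate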
* marks the source's active call; other numbers are inactive results; ? = inconclusive; / = not tested or not shown; ! = not active in a repeat.

SMILES	MLL AF4-AF9 inh	ERAP1 inh	FGF22 binding	DENV2 CPE	RAD52 inh
CS(=O)(=O)Nc1ccc2c(c1)[C@H]1C[C@H](CC(=O)NCC(F)(F)F)O[C@H](CO)[C@H]1O2	-8	0	0	1	8
C[C@@H]1CN([C@H](C)CO)C(=O)c2cccc(NS(=O)(=O)c3cn(C)cn3)c2O[C@H]1CN(C)C(=O)NC1CCCCC1	-1	2	1	?	-4
Cc1ccc(S(=O)(=O)N(C)C[C@H]2OCCCC[C@H](C)Oc3ccc(NS(=O)(=O)c4c(C)noc4C)cc3C(=O)N([C@@H](C)CO)C[C@@H]2C)cc1	0	-1	0	43*	-70
O=C(Nc1cccc(Cl)c1)c1ccccc1	-2	/	0	28*	1
O=C1NC(c2ccc(-c3ccccc3[N+](=O)[O-])o2)C(C(=O)c2ccccc2)C(O)(C(F)(F)F)N1 (centres undefined)	5	-1	43*	/	-2
COc1ccc(S(=O)(=O)n2nc(-c3ccc(Cl)cc3)cc2N)cc1OC	5	/	0	-2	-25
O=C1NC[C@H](CCCCN2C[C@H](Cc3ccccc3)N(CCC3CCCCC3)C(=O)C2=O)N(CCc2ccccc2)C1=O	-1	0	8.8*	1	7
Cc1noc(C)c1COc1ccc(C(=O)OCC(=O)NCCN2C(=O)CSC2=O)cc1	-1	-7	44*	/	-13
Nc1[nH]c(C(=O)c2ccc(Br)cc2)c(-c2ccc(Br)cc2)c1C(=O)NCCc1c[nH]c2ccccc12	-5	16	0	3	-5
Cc1noc(C)c1NC(=O)Nc1ccc2c(c1)C(=O)N([C@@H](C)CO)C[C@@H](C)[C@H](CN(C)C(=O)Nc1c(C)noc1C)OCCCC[C@@H](C)O2	-3	-5	0	30*	1
CO[C@@H]1CN(C)C(=O)c2ccc(NC(=O)c3ccccc3)cc2OC[C@@H](C)N(C(=O)C2CC2)C[C@H]1C	-25	-1	0	26*	15
CN(C)CC(=O)N1CCCCN2[C@H](CO)[C@@H](c3ccc(/C=C/c4ccccc4)cc3)[C@@H]2C1	-6	1	0	-23	44
CO[C@H]1CN(C)C(=O)c2ccc(NC(C)=O)cc2OC[C@@H](C)N(C(=O)C2CCOCC2)C[C@H]1C	-2	1	0	0	-1
C[n+]1ccccc1/C=N/O	-1	92*!	0	-6	-12
CCN1[C@@H]2c3ccc(-c4ccc(OC)cc4)c(=O)n3C[C@H]1[C@H](CO)[C@H]2C(=O)NCC1CC1	-16	9	0	16	4
COc1ccc(Nc2nc3ccccc3s2)cc1	1	1	2.6*	?	-2
COC(=O)C1=C(C)NC(=O)/C1=C\c1cc(C)n(-c2ccccc2)c1C	6	4	43*	-5	-23
Cc1cc2ccccn2c1C(=O)c1ccc(C#N)cc1	19	0	0	8	-20
C[C@H]1CN([C@@H](C)CO)C(=O)Cc2cc(NC(=O)Cc3ccccc3)ccc2O[C@H]1CN(C)Cc1ccc(C(=O)Nc2ccccc2N)cc1	-1	-2	0	-7	3
C[C@H]1CCCCO[C@H](CN(C)C(=O)CCCN(C)C)[C@@H](C)CN([C@@H](C)CO)C(=O)c2cc(NC(=O)Cc3ccccc3)ccc2O1	-3	3	-1	29*	24
O=C(C[C@H]1CC[C@@H]2[C@H](COC[C@H](O)CN2C(=O)Nc2ccc(Cl)c(Cl)c2)O1)NCc1ccccc1	-2	1	1	-10	6
Cc1cc(C)cc(C(=O)NC(CC(N)=O)c2ccc(N3CCC(Cc4ccccc4)CC3)c([N+](=O)[O-])c2)c1 (centres undefined)	/	-4	0	123*	-5
CCS(=O)(=O)Nc1ccc2c(c1)C(=O)N(C)C[C@@H](OC)[C@H](C)CN(CCC(F)(F)F)[C@@H](C)CO2	-2	/	0	8	1
CN(C)C(=O)C[C@H]1CC[C@H]2[C@@H](COC[C@H](O)CN2Cc2ccc(C(F)(F)F)cc2)O1	-1	-1	0	1	3
CC(=O)c1cccc(-c2cnc3c(NC=O)cc(-c4ccccc4)cn23)c1	0	-7	0	1	-85
SMILES	MLL AF4-AF9 inh	ERAP1 inh	FGF22 binding	DENV2 CPE	RAD52 inh
Nc1ncnc2c1ncn2C1OC(CO)C(O)C1O (centres undefined)	-2	-2	43*	?	0
COc1ccc(-c2cn(CC[C@@H]3CC[C@H](NC(=O)Nc4ccc(F)cc4)[C@@H](CO)O3)nn2)cc1	-3	-2	/	50*	9
C[C@@H](O)C#Cc1ccc([C@H]2[C@@H](CO)N3CCCCN(C(=O)c4ccc(F)cc4)C[C@@H]23)cc1	-5	1	0	-1	0
O=C(Nc1cccc(CNCCc2c[nH]c3ccccc23)c1)c1ccccc1Cl	35*	-10	0	3	-5
Cn1cc(Br)c(C(=O)Nc2sc3c(c2C#N)CCC3)n1	-1	3	0	10	-24
C[C@@H]1CN([C@H](C)CO)C(=O)c2cc(/C=C/c3ccccc3)cnc2O[C@@H]1CN(C)S(=O)(=O)c1cn(C)cn1	-1	-2	0	-10	3
Cc1ccc(-c2cc(NC=O)c3ncc(-c4cccc(C(=O)N(C)C)c4)n3c2)cc1	2	-2	0	-4	-15
C[C@@H]1CN([C@@H](C)CO)C(=O)Cc2cc(NS(C)(=O)=O)ccc2O[C@@H]1CN(C)C(=O)Nc1ccc2c(c1)OCO2	/	/	0	-4	/
COc1ccccc1NC(=O)c1ccc2c(c1)nnn2C	-2	-3	44*	-6	-7
C[C@@H]1CCCCO[C@H](CN(C)CC2CCCCC2)[C@@H](C)CN([C@H](C)CO)C(=O)c2cc(NC(=O)Nc3ccc(F)cc3)ccc2O1	3	1	-1	-10	9
O=C1CCCC/C=C\C[C@H](CC(=O)N(CCO)Cc2ccccc2)C(=O)NC[C@H](c2ccccc2)O1	/	1	0	130*	-6
C[C@@H]1CCCCO[C@H](CN(C)CC2CCCCC2)[C@@H](C)CN([C@H](C)CO)C(=O)c2cc(NS(=O)(=O)c3ccc(Cl)cc3)ccc2O1	/	/	0	-3	/
C[C@H](CO)N1C[C@H](C)[C@@H](CN(C)S(=O)(=O)c2ccc(Cl)cc2)OCCCC[C@H](C)Oc2ccc(NC(=O)Nc3ccc4c(c3)OCO4)cc2C1=O	-1	-3	0	-18	-2
O=C(CSc1nc2c(oc3ccccc32)c(=O)n1CC1CCCO1)NCc1ccc(F)cc1 (centres undefined)	-1	-3	0	-2	-5
C[C@H](CO)N1C[C@H](C)[C@H](CN(C)Cc2ccc3c(c2)OCO3)Oc2ccc(NC(=O)CCCCCC(=O)Nc3ccccc3N)cc2C1=O	0	0	0	-4	-24
C[C@H](CO)N1C[C@H](C)[C@@H](CN(C)Cc2ccc(C(F)(F)F)cc2)Oc2ccc(NS(C)(=O)=O)cc2CC1=O	4	-2	0	-4	8
